Assays:
Assay in all cases: Euclidean distance of Cell Painting phenotypic profile (signed KS, 77 features) to DMSO centroid (dimensionless distance); 5 or 10 uM (library dependent); higher = stronger phenotypic change vs DMSO (phenoactivity)
Conditions in all cases: 48 h
[1] = test system: 786-O
Summary of the method: (§1)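 Library compounds were applied at 10 or 5 uM, depending on the library, with 0.1% DMSO final, for 48 h to five cancer lines and a healthy fibroblast line. After staining, cells were imaged confocally at 20X across 9 fields per well, and Harmony extracted 77 features, each scored as a signed Kolmogorov-Smirnov statistic against vehicle wells on the same plate. Phenoactivity is the Euclidean distance between each profile and the median vehicle profile, with profiles first plate-position corrected, correlation-weighted and averaged over replicates at the top dose.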

[2] = test system: A549
Summary of the method: as §1

[3] = test system: DU145
Summary of the method: as §1

[4] = test system: FB
Summary of the method: as §1

[5] = test system: HEPG2
Summary of the method: as §1

[6] = test system: OVCAR4
Summary of the method: as §1

Row | SMILES | Euclidean distance [1] | Euclidean distance [2] | Euclidean distance [3] | Euclidean distance [4] | Euclidean distance [5] | Euclidean distance [6]
1 | C[C@]12CCC(=O)C=C1C=C[C@@H]1[C@@H]2CC[C@@]2(C)[C@H]1CC[C@@]21CCC(=O)O1 [Canrenone] | 1.64 | 0.961 | 1.1 | 1.33 | 1.24 | 1.05
2 | COc1ccc(C(=O)CC(=O)c2ccc(C(C)(C)C)cc2)cc1 [Avobenzone] | 1.41 | 0.547 | 0.714 | 1.02 | 0.762 | 0.989
3 | Nc1ccc2ncnc(NCCc3ccc(Oc4ccccc4)cc3)c2c1 | 1.67 | 1.95 | 1.06 | 1.68 | 3.12 | 0.755
4 | COc1ccc2[nH]c([S@@+]([O-])Cc3ncc(C)c(OC)c3C)nc2c1 [NEXIUM (esomeprazole magnesium)] | 1.31 | 0.829 | 1.47 | 0.904 | 1.81 | 1.65
5 | CC(=O)c1cc([N+](=O)[O-])c(Sc2cccc(Cl)c2Cl)s1 | 0.465 | 0.706 | 0.528 | 0.668 | 0.869 | 1.26
6 | CNCCc1ccccn1 [Betahistine 2HCl] | 1.56 | 0.851 | 1.21 | 0.822 | 0.61 | 1.03
7 | CC(C)N1CCN(Cc2cnc(-c3cc(-c4cccc5[nH]ccc45)cc4[nH]ncc34)o2)CC1 | 3.29 | 3.89 | 3.41 | 3.33 | 3.14 | 3.89
8 | O=C1CC[C@H](N2Cc3c(OCc4ccc(CN5CCOCC5)cc4)cccc3C2=O)C(=O)N1 [Iberdomide(CC220)] | 1.05 | 1.02 | 0.711 | 1.32 | 1.24 | 0.967
9 | COc1cc(O)c2c(c1)C(=O)c1cc(C)cc(O)c1C2=O [Rheochrysidin] | 1.23 | 0.528 | 1.42 | 0.862 | 4.92 | 1.29
10 | CS(=O)(=O)CCNCc1ccc(-c2ccc3ncnc(Nc4ccc(OCc5cccc(F)c5)c(Cl)c4)c3c2)o1 [Lapatinib ditosylate monohydrate] | 4.93 | 3.12 | 2.25 | 2.59 | 3.3 | 3.37
11 | CN1CCN(c2cccc(Nc3nc4c(-c5ccc(S(C)(=O)=O)cc5)cccn4n3)c2)CC1 | 1.38 | 1.14 | 1.07 | 1.26 | 0.565 | 1.25
12 | CO[C@@]1(NC(=O)C(C(=O)O)c2ccc(O)cc2)C(=O)N2C(C(=O)O)=C(CSc3nnnn3C)CO[C@@H]21 (some centres undefined) [Latamoxef sodium] | 1.53 | 0.777 | 1.09 | 0.907 | 0.797 | 1.39
13 | CC(NC(=O)c1ccccc1/N=C/c1c(O)ccc2ccccc12)c1ccccc1 (centres undefined) [Sirtinol] | 0.539 | 0.747 | 0.686 | 0.99 | 2.2 | 0.857
14 | Cc1cc(=O)n(-c2ccccc2)n1C [Antipyrine] | 1.52 | 0.45 | 1.03 | 1.42 | 0.888 | 0.707
15 | CCOc1ccn(-c2ccc(F)cc2)c(=O)c1C(=O)Nc1ccc(Oc2ccnc(N)c2Cl)c(F)c1 | 1.2 | 3.4 | 1.66 | 2.27 | 1.66 | 2.55
16 | COc1cc(CNC(=O)CCCC/C=C\C(C)C)ccc1O [Zucapsaicin] | 0.772 | 0.503 | 0.672 | 0.743 | 0.98 | 1.01
17 | Cc1cccc(Nc2nc(-c3ccncc3)cs2)c1 | 3.35 | 3.77 | 4.06 | 3.02 | 1.11 | 1.73
18 | CCCCCCCCOc1ccccc1C(=O)Nc1ccc(C(=O)OCC[N+](C)(CC)CC)cc1 [Otilonium Bromide] | 1.03 | 1.09 | 1.91 | 1.24 | 1.11 | 1.03
19 | OC[C@H]1O[C@@H](OCCc2ccc(O)cc2)[C@H](O)[C@@H](O)[C@@H]1O [Salidroside] | 1.05 | 0.737 | 0.796 | 0.815 | 0.763 | 1.5
20 | NC(=O)c1noc([C@H](CCCC2CCCCC2)CC(=O)NO)n1 | 1.23 | 0.66 | 0.701 | 1.25 | 0.93 | 0.933
21 | CC(=O)OCC1=C(C(=O)O)N2C(=O)[C@@H](NC(=O)CSC(=NC(C)C)NC(C)C)[C@H]2SC1 [Cefathiamidine] | 1.48 | 0.7 | 1.41 | 0.888 | 0.62 | 1.82
22 | CC(/C=C/C(=O)NO)=C\[C@@H](C)C(=O)c1ccc(N(C)C)cc1 [Trichostatin A] | 3.62 | 4.26 | 3.19 | 4.05 | 3.58 | 3.53
23 | CN(C)C(=O)c1cc2cnc(Nc3ccc(N4CCNCC4)cn3)nc2n1C1CCCC1 | 2.35 | 1.67 | 1.46 | 3.9 | 1.9 | 1.81
24 | CN1CCN(S(=O)(=O)c2ccc(-c3cnc(N)c(C(=O)Nc4cccnc4)n3)cc2)CC1 | 3.21 | 3.47 | 1.43 | 1.66 | 1.34 | 3.18

— the supplement of paper PMC10127200
